“And” between values parts separate entries of the source, which are not always exact repeats. Equal values may be shown once. Records with an inconclusive call do not appear. For part of these data: Results with a measured potency or affinity are listed apart. The source made the active and inactive calls. Starred links: 1 amine or outer side, 2 acyl side, 3 side chain; linkers in the order of their positions; H or OH if unused. Positions of bridges follow the written chain, without caps; N, C: chain ends. Non-standard residues stand in square brackets, D forms with d. Residues, ends and D or L forms follow the SMILES beside them. ξ: configuration not given here. *: point of attachment. ΔAla(3-NHCONH2) = NC(=O)NC=C(N)C(=O)O; X1 = NC1=NCCC(C(N[*:1])C(=O)[*:2])N1; ξβ3hOrn = NCCCC(N)CC(=O)*; Dap = NC[CH](N)C(=O)O
What was measured:
[1] = qHTS profiling of the MIPE4 collection as inhibitors of Plasmodium falciparum (3D7) proliferation (AID 743344);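 note: scaled between DMSO vehicle wells and 0.29 µM artemisinin as full inhibition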; details: P. falciparum 3D7 in erythrocytes, SYBR Green DNA fluorescence, 72 h
Procedure, shortened: (§1)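 Erythrocytes infected with P. falciparum (0.3% parasitemia, 2.5% hematocrit) incubated with compounds 72 h at 37 C, 5% CO2. Lysis with saponin/Triton buffer containing SYBR Green I, overnight at room temperature in the dark; DNA fluorescence (485/535 nm) normalised to 0.29 uM artemisinin and DMSO.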

[2] = qHTS profiling of the MIPE4 collection as inhibitors of Plasmodium falciparum (DD2) proliferation (AID 743345); details: P. falciparum Dd2 in erythrocytes, SYBR Green DNA, 72 h
Procedure, shortened: as §1

[3] = qHTS profiling of the MIPE4 collection as inhibitors of Plasmodium falciparum (HB3) proliferation (AID 743347);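 note: plate controls were DMSO vehicle wells for no effect and artemisinin wells for full effect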; details: P. falciparum HB3 in erythrocytes, SYBR Green DNA, 72 h
Procedure, shortened: as §1

[4] = Ebola virus entry assay, green fluorescence channel
[5] = Ebola virus entry assay, blue channel fluorescence
[6] = Ebola virus entry assay, green fluorescence channel; remark: listed apart in the source
[7] = Ebola virus entry assay, blue channel fluorescence; remark: listed apart in the source
[8] = Ebola virus entry assay, ratio channel
[9] = Ebola virus entry assay, green channel fluorescence
[10] = Ebola virus entry assay, ratio channel readout
[11] = biological target: T1, Hexokinase-4 (Homo sapiens) + Glucokinase regulatory protein (Homo sapiens) (UniProt P35557+Q14397); experiment: qHTS assay for inhibitors of recombinant human GCK-GKRP interaction: Diaphorase-coupled assay (AID 743205; active = well fitted curve in the direction sought with a large enough effect)
T1 sequence (P35557 whole entry, looked up): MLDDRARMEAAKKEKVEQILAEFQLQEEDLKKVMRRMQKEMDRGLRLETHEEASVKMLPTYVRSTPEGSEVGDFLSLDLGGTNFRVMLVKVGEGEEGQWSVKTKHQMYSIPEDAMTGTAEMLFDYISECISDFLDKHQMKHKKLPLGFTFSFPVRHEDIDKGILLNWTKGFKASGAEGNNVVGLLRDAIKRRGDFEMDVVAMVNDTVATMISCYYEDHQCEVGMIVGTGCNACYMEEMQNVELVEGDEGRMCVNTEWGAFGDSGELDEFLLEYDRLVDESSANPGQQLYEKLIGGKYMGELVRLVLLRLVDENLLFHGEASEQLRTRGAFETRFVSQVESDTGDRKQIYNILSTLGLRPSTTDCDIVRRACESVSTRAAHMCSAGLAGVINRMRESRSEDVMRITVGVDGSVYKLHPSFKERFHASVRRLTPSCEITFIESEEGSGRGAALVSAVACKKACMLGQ
T1 sequence (Q14397 whole entry, looked up): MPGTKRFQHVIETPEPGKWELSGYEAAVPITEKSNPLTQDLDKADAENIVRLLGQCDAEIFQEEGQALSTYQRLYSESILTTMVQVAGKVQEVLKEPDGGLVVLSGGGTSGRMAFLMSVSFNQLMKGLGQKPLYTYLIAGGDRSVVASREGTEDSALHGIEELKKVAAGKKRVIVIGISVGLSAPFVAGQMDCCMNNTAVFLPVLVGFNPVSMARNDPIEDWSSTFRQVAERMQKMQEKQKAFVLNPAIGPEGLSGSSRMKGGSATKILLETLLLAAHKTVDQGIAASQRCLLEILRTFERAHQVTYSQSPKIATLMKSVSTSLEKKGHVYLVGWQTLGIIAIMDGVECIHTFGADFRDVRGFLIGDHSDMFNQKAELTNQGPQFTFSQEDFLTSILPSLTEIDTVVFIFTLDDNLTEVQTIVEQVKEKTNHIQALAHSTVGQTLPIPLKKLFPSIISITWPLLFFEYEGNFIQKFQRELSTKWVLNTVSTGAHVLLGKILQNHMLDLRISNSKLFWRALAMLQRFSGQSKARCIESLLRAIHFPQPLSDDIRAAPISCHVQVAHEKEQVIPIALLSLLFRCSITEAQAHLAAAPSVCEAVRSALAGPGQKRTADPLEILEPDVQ
Procedure, shortened: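 A kinetic fluorescence read (Ex 525/Em 590 nm, every minute for 30 minutes) tracked resorufin from a G6PDH-diaphorase coupled GCK reaction. It contained 10 nM GST-GCK, 10 nM FLAG-GKRP, 5 mM glucose, 0.4 mM ATP in Hepes pH 7.6. Normalized to with/without-enzyme DMSO controls.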

[12] = biological target: T1, Hexokinase-4 (Homo sapiens) + Glucokinase regulatory protein (Homo sapiens); experiment: qHTS assay for inhibitors of recombinant human GCK-GKRP interaction: ADP-Glo assay (AID 743206; active = well fitted curve in the direction sought with a large enough effect;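 note: plate controls were DMSO plus enzyme for no effect and no enzyme for full effect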)
Procedure, shortened: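 GST-GCK and FLAG-GKRP (15 nM each in the dispensed mix, with 2 uM S6P) react with 0.4 mM ATP and 5 mM glucose (final) in Hepes pH 7.6 for 60 min at room temperature. ADP is measured by ADP-Glo luminescence.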

[13] = biological target: T1, Hexokinase-4 (Homo sapiens) + Glucokinase regulatory protein (Homo sapiens); experiment: qHTS assay for inhibitors of recombinant human GCK-GKRP interaction: HTRF assay (AID 743207; active = well fitted curve in the direction sought with a large enough effect;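 note: 0% = DMSO with GCK present and -100% = DMSO wells lacking GCK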)
Procedure, shortened: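 After 60 min equilibration at room temperature with anti-FLAG XL665 and anti-GST antibodies, FRET ratio (665/615 nm, excitation 320 nm) was read. Proteins: GST-GCK and FLAG-GKRP, each 5 nM, plus 2 uM S6P, pH 7.1 buffer; GCK-free wells define minimum signal.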

[14] = qHTS Assay for Identifying Gametocytocidal Compounds (AID 743244; active = well fitted curve in the direction sought with a large enough effect;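 note: % is set by controls: 0 for no effect and ±100 for the full control effect; actives lower the fluorescent signal which means gametocytes are killed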); details: P. falciparum 3D7 stage III-V gametocytes, alamarBlue, 72 h; max response: stronger effect = lower value
Procedure, shortened: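 Stage III–V gametocytes of P. falciparum 3D7 were seeded at 20,000 cells/well onto pre-dispensed compounds. After 72 h, 37 °C, 5% CO2, alamarBlue was added for another 24 h.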

[15] = at 28.5 µM unless noted
[16] = at 0.217 µM (top of the series)
Throughout, for efficacy: 0% is about no effect.

CCOC(=O)c1ncn2c1CN(C)C(=O)c1cc(F)ccc1-2
94.6%: growth, % of control [3, 15]
69.1%: parasite growth, % of DMSO control [1, 15]
84.4%: parasite growth remaining, % of DMSO control (lower = more inhibition) [2, 15]
inactive: efficacy [4] -22.5% | outcome [5] | outcome [6] | outcome [7] | outcome [8] | outcome [9]

CC(C)(C)C(=O)OCOP(=O)(COCCn1cnc2c(N)ncnc21)OCOC(=O)C(C)(C)C
inactive: efficacy [4] -17.9% | outcome [5] | outcome [6] | outcome [10] | outcome [9]

COC(=O)[C@@H]1CC2=CC(=O)CC[C@]2(C)[C@@]23O[C@@H]2C[C@@]2(C)[C@@H](CC[C@@]24CCC(=O)O4)[C@H]13
inactive: efficacy [4] -15.8% | outcome [5] | outcome [6] | outcome [10] | outcome [9]

CN(C)CCc1c[nH]c2ccc(C[C@H]3COC(=O)N3)cc12
inactive: efficacy [4] -13.2% | outcome [5] | outcome [6] | outcome [10] | outcome [9]

Nc1[nH]c(=O)ncc1F
inactive: efficacy [4] 14.3% | outcome [5] | outcome [6] | outcome [10] | outcome [9]

O=C(O)CCCc1ccccc1
inactive: efficacy [4] -16.1% | outcome [5] | outcome [6] | outcome [10] | outcome [9]

COc1cc(Cc2cnc(N)nc2N)cc(OC)c1OC
inactive: efficacy [4] -22.6% | outcome [5] | outcome [6] | outcome [10] | outcome [9]

NCC(CC(=O)O)c1ccc(Cl)cc1 (centres undefined)
inactive: outcome [11] | outcome [12] | outcome [13] | max response [14] 0.281% and 9.05% | efficacy [4] -35.7% | outcome [5] | outcome [6] | outcome [10]

O=C(O)c1cn(C2CC2)c2cc(N3CCNCC3)c(F)cc2c1=O
inactive: efficacy [4] -9.16% | outcome [5] | outcome [6] | outcome [10] | outcome [9]

CCCC(CCC)C(=O)O
inactive: efficacy [4] -11.7% | outcome [5] | outcome [6] | outcome [10] | outcome [9]

C[C@@H](O)[C@H]1C(=O)N2C(C(=O)O)=C(S[C@@H]3CN[C@H](C(=O)N(C)C)C3)[C@H](C)[C@H]12
inactive: efficacy [4] 17.9% | outcome [5] | outcome [6] | outcome [10] | outcome [9]

O=C1CCc2ccc(OCCCCN3CCN(c4cccc(Cl)c4Cl)CC3)cc2N1
inactive: efficacy [4] -27% | outcome [5] | outcome [6] | outcome [10] | outcome [9]

O=C(O)C1(C(=O)O)CCC1.[NH2-].[NH2-].[Pt+2]
inactive: efficacy [4] -21.2% | outcome [5] | outcome [6] | outcome [10] | outcome [9]

CCCCS(=O)(=O)N[C@@H](Cc1ccc(OCCCCC2CCNCC2)cc1)C(=O)O
inactive: efficacy [4] 9.81% | outcome [5] | outcome [6] | outcome [10] | outcome [9]

CC(C)NC[C@@H](O)COc1ccc(CC(N)=O)cc1
inactive: efficacy [4] -16.3% | outcome [5] | outcome [6] | outcome [10] | outcome [9]

NCCCC(N)CC(=O)NCC1NC(=O)C(CO)NC(=O)C(N)CNC(=O)C(C2CCN=C(N)N2)NC(=O)C(=CNC(N)=O)NC1=O (stereo not drawn) (H-[Dap]S[Dap](ξβ3hOrn)[ΔAla(3-NHCONH2)][X1]; lactam 1-C; configuration not given here)
100%: parasite growth remaining, % of DMSO control (lower = more inhibition) ([2]; at 28.5 µM)
92.7%: parasite growth, % of DMSO control [1, 16]
101%: parasite growth, % of DMSO control ([1]; at 28.5 µM) | growth, % of control [3, 16]
86.8%: growth, % of control ([3]; at 28.5 µM)
92.4%: parasite growth remaining, % of DMSO control (lower = more inhibition) [2, 16]
inactive: efficacy [4] 13% | outcome [5] | outcome [6] | outcome [10] | outcome [9]

CC(C)CC(N(C)C)C1(c2ccc(Cl)cc2)CCC1 (centres undefined)
99.9%: parasite growth remaining, % of DMSO control (lower = more inhibition) [2, 15]
90.3%: parasite growth, % of DMSO control [1, 15]
inactive: max response [14] 6.63% | efficacy [4] -28.7% | outcome [5] | outcome [6] | outcome [10] | outcome [9]
105%: growth, % of control [3, 15]

COc1ccccc1OCC(O)COC(N)=O (centres undefined)
inactive: efficacy [4] -13% | outcome [5] | outcome [6] | outcome [10] | outcome [9]

C#CCN(C)[C@H](C)Cc1ccccc1
inactive: max response [14] -11.5% | efficacy [4] 21.9% | outcome [5] | outcome [6] | outcome [10] | outcome [9]
95.7%: growth, % of control [3, 15]
97.8%: parasite growth remaining, % of DMSO control (lower = more inhibition) [2, 15]
92.5%: parasite growth, % of DMSO control [1, 15]

CCCCc1nc(Cl)c(CO)n1Cc1ccc(-c2ccccc2-c2nn[nH]n2)cc1
inactive: efficacy [4] -25.2% | outcome [6] | outcome [10] | outcome [7] | outcome [8] | outcome [9]

COc1ccc(OC)c(C(O)CNC(=O)CN)c1 (centres undefined)
inactive: efficacy [4] 13.6% | outcome [5] | outcome [10] | outcome [7] | outcome [9]

CC1=NS(=O)(=O)c2cc(Cl)ccc2N1
inactive: efficacy [4] -18.7% | outcome [5] | outcome [6] | outcome [8] | outcome [9]

CCOC(=O)[C@H](CCc1ccccc1)N[C@@H](C)C(=O)N1[C@H](C(=O)O)C[C@@H]2CCC[C@@H]21
inactive: efficacy [4] -29.2% | outcome [5] | outcome [10] | outcome [8] | outcome [9]

COC(=O)Nc1nc2ccc(C(=O)C3CC3)cc2[nH]1
active: AC50 [7] 8.91 µM | AC50 [8] 7.94 µM
inactive: efficacy [4] 69.7%

CCCCCCCCCCCCCC[N+](C)(C)Cc1ccccc1
inactive: efficacy [4] -210%
active: AC50 [7] 39.8 µM | AC50 [8] 25.1 µM

O=C1CCC(N2C(=O)c3ccccc3C2=O)C(=O)N1 (centres undefined)
inactive: efficacy [4] -16.4% | outcome [6] | outcome [10] | outcome [7] | outcome [8] | outcome [9]

O=C1C(=O)c2ccccc2C(O)=C1C1CCC(c2ccc(Cl)cc2)CC1 (centres undefined)
inactive: efficacy [4] 18.6% | outcome [5] | outcome [6] | outcome [9]

CC(C)NCC(O)COc1cccc2[nH]ccc12 (centres undefined)
active: AC50 [7] 39.8 µM
inactive: efficacy [4] -19.5% | outcome [5] | outcome [10] | outcome [8] | outcome [9]

Cc1ccccc1C(=O)Nc1ccc(C(=O)N2CCCC(O)c3cc(Cl)ccc32)c(C)c1 (centres undefined)
inactive: efficacy [4] 54.1% | outcome [5] | outcome [10]
active: AC50 [7] 25.1 µM | AC50 [8] 25.1 µM

CC1=C(C(=O)O)N2C(=O)[C@@H](NC(=O)[C@H](N)c3ccc(O)cc3)[C@H]2SC1
inactive: efficacy [4] -8.88% | outcome [6] | outcome [10] | outcome [7] | outcome [8] | outcome [9]

CCC[C@H](N[C@@H](C)C(=O)N1[C@H](C(=O)O)C[C@@H]2CCCC[C@@H]21)C(=O)OCC
inactive: efficacy [4] -25% | outcome [6] | outcome [7] | outcome [8] | outcome [9]

CCCCCCC[N+](CC)(CC)CCCCc1ccc(Cl)cc1
inactive: efficacy [4] 30.3% | outcome [8]
active: AC50 [7] 39.8 µM

CCN(CC)C(=S)SSC(=S)N(CC)CC
inactive: efficacy [4] -47.8% | outcome [6] | outcome [10]
active: AC50 [7] 7.08 µM | AC50 [8] 7.94 µM and 22.4 µM

O=c1[nH]cc(F)c(=O)[nH]1
85.2%: growth, % of control [3, 15]
inactive: efficacy [4] 26.1% | outcome [5] | outcome [6] | outcome [8] | outcome [9]
42.1%: parasite growth, % of DMSO control [1, 15]

CC(C)c1nc(CN(C)C(=O)N[C@H](C(=O)N[C@@H](Cc2ccccc2)C[C@H](O)[C@H](Cc2ccccc2)NC(=O)OCc2cncs2)C(C)C)cs1
active: AC50 [8] 22.4 µM
inactive: efficacy [4] 31.8% | outcome [6] | outcome [10] | outcome [7]

CNCCC(Oc1ccc(C(F)(F)F)cc1)c1ccccc1 (centres undefined)
active: AC50 [5] 14.1 µM | AC50 [7] 8.91 µM | AC50 [8] 3.55 µM
inactive: efficacy [4] -180% | outcome [10]

O=C(CCCN1CCC(O)(c2ccc(Cl)cc2)CC1)c1ccc(F)cc1
inactive: efficacy [4] 61.7% | outcome [6] | outcome [10]
active: AC50 [7] 10 µM | AC50 [8] 10 µM

CC1(C)NC(=O)N(c2ccc([N+](=O)[O-])c(C(F)(F)F)c2)C1=O
inactive: efficacy [4] 16.8% | outcome [6] | outcome [10] | outcome [9]

CC(C)OC(=O)C(C)(C)Oc1ccc(C(=O)c2ccc(Cl)cc2)cc1
inactive: efficacy [4] 75.8% | outcome [6] | outcome [10] | outcome [7] | outcome [8]

COc1ccccc1OCCNCC(O)COc1cccc2[nH]c3ccccc3c12 (centres undefined)
inactive: efficacy [4] 67.7% | outcome [10]
active: AC50 [5] 11.2 µM | AC50 [8] 2.24 µM

OC1(c2ccc(Cl)c(C(F)(F)F)c2)CCN(CCCC(c2ccc(F)cc2)c2ccc(F)cc2)CC1
inactive: efficacy [4] -169%
active: AC50 [7] 5.01 µM | AC50 [8] 2.82 µM

NC(=O)c1cn(Cc2c(F)cccc2F)nn1
inactive: efficacy [4] -11.2% | outcome [5] | outcome [10] | outcome [7] | outcome [9]

CC[C@@H](CO)NC(=O)[C@@H]1C=C2c3cccc4c3c(cn4C)C[C@H]2N(C)C1
inactive: outcome [12] | outcome [13] | max response [14] 1.36% | efficacy [4] 9.51% | outcome [5] | outcome [10] | outcome [8] | outcome [9]

From PubChem BioAssay (NCATS)
